A short description of assay [1]: qHTS assay to identify small molecule antagonists of the glucocorticoid receptor (GR) signaling pathway - cell viability counter screen (AID 720693). Note: nearly all actives have a fitted effect of over 55% in size. A general note: qHTS replaces the single test concentration by a dilution series.
A short description of assay [2]: qHTS assay for identifying genotoxic compounds that show differential cytotoxicity against isogenic chicken DT40 cell lines with known DNA damage response pathways - wild type cell line (AID 743012). Note: nearly all actives have a fitted effect of over 60% in size. Note: potency is the fitted concentration of half-maximal effect. An outline of the steps:
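Viability by ATP luminescence (CellTiter-Glo, 30 min RT) after 40 h compound treatment at 37 C/5% CO2, using 300 parental DNA repair-proficient DT40 cells per well.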

Assay [3] in a line: qHTS assay for identifying genotoxic compounds that show differential cytotoxicity against isogenic chicken DT40 cell lines with known DNA damage response pathways - Rev3 mutant cell line (AID 743014). Note: nearly all actives have a fitted effect of over 55% in size. Note: potency is the fitted concentration of half-maximal effect.
The nature of assay [4]: qHTS assay for identifying genotoxic compounds that show differential cytotoxicity against isogenic chicken DT40 cell lines with known DNA damage response pathways - Rad54/Ku70 mutant cell line (AID 743015). Note: nearly all actives have a fitted effect of over 60% in size. Note: potency is the fitted concentration of half-maximal effect.
Assay [5] is described as follows: qHTS assay to identify small molecule antagonists of the androgen receptor (AR) signaling pathway - cell viability counter screen (AID 743033; note: nearly all actives have a fitted effect of over 45% in size; note: potency is the fitted concentration of half-maximal effect).
A short description of assay [6]: qHTS assay to identify small molecule antagonists of the androgen receptor (AR) signaling pathway using the MDA cell line - cell viability counter screen (AID 743041; note: nearly all actives have a fitted effect of over 45% in size; note: potency is the fitted concentration of half-maximal effect). An outline of the steps: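 Viability read by CellTiter-Fluor fluorescence in the same wells as the antagonist screen, added after 15.5 h of a 16 h, 37C exposure. Human breast carcinoma MDA-kb2 AR-luc cells, compounds co-dosed with agonist R1881.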

Assay [7] is described as follows: qHTS assay to identify small molecule antagonists of the thyroid receptor (TR) signaling pathway - cell viability counter screen (AID 743064). Note: nearly all actives have a fitted effect of over 50% in size. Note: potency is the fitted concentration of half-maximal effect. An outline of the steps:
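GH3.TRE-Luc rat pituitary cells dosed after 4 hr plating, co-stimulated with T3 at 1 nM final, incubated 23.5 h at 37 C. Viability measured in the same wells by CellTiter-Fluor fluorescence after 30 min further at 37 C.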

A short description of assay [8]: qHTS assay to identify small molecule antagonists of the thyroid receptor (TR) signaling pathway (AID 743065). Note: nearly all actives have a fitted effect of over 55% in size. Note: potency is the fitted concentration of half-maximal effect. An outline of the steps:
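Antagonism measured as loss of luciferase signal in GH3 cells stably carrying a TRE-luciferase reporter, co-treated with compound and T3 (1 nM final) for 23.5 h at 37 C. Viability was read in the same well by CellTiter-Fluor.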

Assay [9] concerns thyroid hormone receptor (rat, GH3 cells). The experiment in a line: qHTS assay to identify small molecule agonists of the thyroid receptor (TR) signaling pathway (AID 743066; calls by dose curve).
Assay [10] can be described thus: qHTS assay to identify small molecule antagonists of the estrogen receptor alpha (ER-alpha) signaling pathway - cell viability counter screen (AID 743074; calls by dose curve;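 note: HEK293 cells carrying ER-alpha-UAS-bla reporter stimulated with 17beta-estradiol; nearly all actives have a fitted effect of over 45% in size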; note: potency is the fitted concentration of half-maximal effect).
Assay [11] is described as follows: qHTS assay to identify small molecule antagonists of the estrogen receptor alpha (ER-alpha) signaling pathway using the BG1 cell line - cell viability counter screen (AID 743081).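 Note: compound given together with 17beta-estradiol as the ER stimulus; nearly all actives have a fitted effect of over 45% in size.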 Note: potency is the fitted concentration of half-maximal effect.
Another assay concerns the target Aromatase (Homo sapiens) (UniProt P11511). The experiment in a line: qHTS assay to identify aromatase inhibitors (AID 743083). Note: nearly all actives have a fitted effect of over 55% in size. Note: potency is the fitted concentration of half-maximal effect.
In assay [12] the target is Androgen receptor (Homo sapiens) (UniProt P10275). The experiment in a line: qHTS assay to identify small molecule antagonists of the androgen receptor (AR) signaling pathway (AID 743035; active = well fitted inhibition curve with a large enough effect in the signal ratio in the repeat runs, not every such curve was filed as active; inconclusive = weak or mixed curves, or effect the other way; inactive = no such curve, though single readings can be large or run the other way; the % refers to the signal ratio; note: potency is the fitted concentration of half-maximal effect). An outline of the steps:
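Antagonist mode: AR-bla HEK293 cells co-treated with test compounds and agonist R1881 for 16 h at 37C, 5% CO2. Beta-lactamase activity read as FRET fluorescence after 2 h room-temperature substrate loading.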

Assay [13] shares this target. The experiment in a line: qHTS assay to identify small molecule agonists of the androgen receptor (AR) signaling pathway (AID 743036; active = well fitted activation curve with a large enough effect in the signal ratio in the repeat runs, with a control signal flat, not every such curve was filed as active; inconclusive = weak or mixed curves, or effect the other way; inactive = no such curve, though single readings can be large or run the other way; the % refers to the signal ratio; note: potency is the fitted concentration of half-maximal effect). An outline of the steps:
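AR-UAS-bla HEK293 cells, plated 4 h before dosing, were treated with compound for 16 h at 37C. beta-Lactamase reporter read after 2 h with LiveBLAzer B/G FRET substrate at room temperature.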

Assay [14] has the same target. The experiment in a line: qHTS assay to identify small molecule agonists of the androgen receptor (AR) signaling pathway using the MDA cell line (AID 743040; note: nearly all actives have a fitted effect of over 20% in size; note: potency is the fitted concentration of half-maximal effect). The settings on record: MDA-kb2 AR-luc cells, MMTV luciferase, 16 h; activity change: at 70.3 µM (top of the series), stronger effect = higher value. The procedure, abridged:
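Luciferase agonist assay: 16 h compound exposure at 37C without CO2 in MDA-kb2 AR-luc cells, whose MMTV promoter responds to both AR and GR. Luminescence measured after 30 min room-temperature incubation with ONE-Glo.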

For assay [15] the target is unchanged. The experiment in a line: qHTS assay to identify small molecule antagonists of the androgen receptor (AR) signaling pathway using the MDA cell line (AID 743042; note: nearly all actives have a fitted effect of over 55% in size; note: potency is the fitted concentration of half-maximal effect). An outline of the steps:
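Antagonist mode: compounds plus R1881 agonist added to MDA-kb2 AR-luc cells, incubated 16 h at 37C. Luciferase reporter luminescence quantified, with multiplexed CellTiter-Fluor readout for cell viability.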

For assay [16], the target named is Estrogen receptor (Homo sapiens) (UniProt P03372). The experiment in a line: qHTS assay to identify small molecule agonists of the estrogen receptor alpha (ER-alpha) signaling pathway (AID 743075; calls by dose curve;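 note: HEK293 GripTite cells with ER-alpha and UAS-driven beta-lactamase reporter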; note: potency is the fitted concentration of half-maximal effect).
Chain of Estrogen receptor (Homo sapiens) (P03372 whole entry, looked up): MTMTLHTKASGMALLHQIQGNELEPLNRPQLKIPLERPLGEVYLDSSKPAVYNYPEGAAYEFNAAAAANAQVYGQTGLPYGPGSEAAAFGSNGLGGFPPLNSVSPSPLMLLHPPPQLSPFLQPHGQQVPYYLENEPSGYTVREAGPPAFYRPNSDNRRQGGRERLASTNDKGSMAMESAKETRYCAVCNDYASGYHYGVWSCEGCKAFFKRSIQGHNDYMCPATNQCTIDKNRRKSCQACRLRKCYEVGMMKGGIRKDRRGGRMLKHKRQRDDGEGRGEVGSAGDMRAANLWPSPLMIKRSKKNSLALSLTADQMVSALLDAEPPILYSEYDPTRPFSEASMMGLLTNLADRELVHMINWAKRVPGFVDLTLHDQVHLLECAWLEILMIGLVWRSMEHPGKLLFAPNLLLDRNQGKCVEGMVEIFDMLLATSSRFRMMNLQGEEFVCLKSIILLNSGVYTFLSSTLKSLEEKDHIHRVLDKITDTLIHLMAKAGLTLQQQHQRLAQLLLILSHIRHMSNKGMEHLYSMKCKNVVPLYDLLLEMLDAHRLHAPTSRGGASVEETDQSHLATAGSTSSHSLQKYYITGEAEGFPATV
Assay [17] has the same target. The experiment in a line: qHTS assay to identify small molecule agonists of the estrogen receptor alpha (ER-alpha) signaling pathway using the BG1 cell line (AID 743079). Note: nearly all actives have a fitted effect of over 20% in size. Note: potency is the fitted concentration of half-maximal effect.
Assay [18] is described as follows: qHTS assay to identify small molecule antagonists of the estrogen receptor alpha (ER-alpha) signaling pathway using the BG1 cell line (AID 743080; calls by dose curve;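 note: BG1 cells stimulated with 17beta-estradiol alongside compound; nearly all actives have a fitted effect of over 25% in size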). An outline of the steps:
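Quantitative HTS on the Tox21 10K library: BG1 cells with endogenous ER-alpha and ERE-luciferase reporter, 17beta-estradiol stimulation, 21.5 h compound exposure, luminescence endpoint with parallel fluorescence cytotoxicity counter-read.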

SMILES strings stand for the structures. “And” between values parts separate entries of the source, which are not always exact repeats. Identical values can stand only once. Some structures have more than one record in an assay (separate samples or runs), and their calls can disagree. The source made the active and inactive calls. Unless noted, calls come from the whole dose curve; as a rule, active = well fitted curve in the direction sought with a large enough effect in the repeat runs; inconclusive = weak or mixed curves; inactive = no such curve, though single readings can be large; an effect the other way counts as inactive or inconclusive.

Chain of Aromatase (Homo sapiens) (P11511 whole entry, looked up): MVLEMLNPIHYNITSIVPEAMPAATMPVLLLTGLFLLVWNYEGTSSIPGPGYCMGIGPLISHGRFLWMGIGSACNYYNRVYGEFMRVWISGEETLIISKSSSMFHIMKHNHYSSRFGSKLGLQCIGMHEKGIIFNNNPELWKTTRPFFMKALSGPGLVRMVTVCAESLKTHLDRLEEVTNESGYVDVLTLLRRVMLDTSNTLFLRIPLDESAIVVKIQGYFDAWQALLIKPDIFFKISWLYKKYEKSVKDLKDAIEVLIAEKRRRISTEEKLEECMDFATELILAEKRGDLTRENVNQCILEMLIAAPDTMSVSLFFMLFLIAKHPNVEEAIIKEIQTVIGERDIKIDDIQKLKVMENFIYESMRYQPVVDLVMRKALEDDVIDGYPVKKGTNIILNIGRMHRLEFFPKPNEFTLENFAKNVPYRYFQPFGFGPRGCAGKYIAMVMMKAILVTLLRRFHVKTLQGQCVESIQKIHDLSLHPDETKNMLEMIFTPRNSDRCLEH
Chain of Androgen receptor (Homo sapiens) (P10275 whole entry, looked up): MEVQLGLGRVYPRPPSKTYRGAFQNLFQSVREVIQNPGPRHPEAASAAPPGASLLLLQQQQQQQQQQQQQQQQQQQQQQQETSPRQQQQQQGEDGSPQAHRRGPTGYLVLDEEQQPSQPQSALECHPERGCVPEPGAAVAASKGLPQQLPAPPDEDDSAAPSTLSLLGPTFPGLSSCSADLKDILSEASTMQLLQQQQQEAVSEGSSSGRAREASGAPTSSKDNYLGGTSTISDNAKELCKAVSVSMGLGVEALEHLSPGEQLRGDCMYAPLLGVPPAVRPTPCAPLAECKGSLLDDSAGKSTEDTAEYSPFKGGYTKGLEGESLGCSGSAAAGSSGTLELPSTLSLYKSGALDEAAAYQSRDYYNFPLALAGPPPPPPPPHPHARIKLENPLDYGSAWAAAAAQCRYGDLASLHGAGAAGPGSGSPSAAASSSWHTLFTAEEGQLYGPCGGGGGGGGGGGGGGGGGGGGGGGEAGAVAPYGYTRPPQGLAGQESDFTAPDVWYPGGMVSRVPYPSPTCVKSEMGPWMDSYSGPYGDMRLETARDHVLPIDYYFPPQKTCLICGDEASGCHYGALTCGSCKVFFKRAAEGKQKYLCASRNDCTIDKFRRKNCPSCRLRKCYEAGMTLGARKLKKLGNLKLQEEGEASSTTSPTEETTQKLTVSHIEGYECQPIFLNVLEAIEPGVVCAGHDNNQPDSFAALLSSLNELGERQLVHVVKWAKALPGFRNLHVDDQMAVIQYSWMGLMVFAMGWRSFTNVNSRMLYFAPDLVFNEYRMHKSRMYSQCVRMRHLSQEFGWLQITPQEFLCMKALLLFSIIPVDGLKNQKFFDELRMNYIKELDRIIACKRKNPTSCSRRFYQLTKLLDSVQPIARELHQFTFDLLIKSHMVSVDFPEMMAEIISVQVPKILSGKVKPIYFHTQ

Consider `CCN(CC)N=O`, for which the Potency result in assay [1], in assay [2], in [3], in assay [4], in assay [5] and in assay [6] was “inactive” in each case. Moreover, the Potency entry (in assay [7]; in assay [8]; in [9]; in assay [10]; in [11]; with Aromatase (Homo sapiens)) was “inactive” each time.
Turning to `Cc1cc(C)cc(C)c1`, the Potency entry in assay [1], in assay [2], in assay [3], in [4], in assay [5] and in assay [6] was “inactive” each time. For the same compound, the Potency entry in [7], in assay [8], in assay [9], in [10] and in assay [11] was “inactive” each time.
For `C=C(C)[C@H]1Cc2c(ccc3c2O[C@@H]2COc4cc(OC)c(OC)cc4[C@@H]2C3=O)O1`, the Potency result in [1], in [13], in [14] and in assay [9] was “inactive” each time. Besides, the Potency in assay [2] is 59.6 nM (active) and 19.6 nM (active) and 8.6 nM (active); in [3], 119 nM (active) and 11 nM (active) and 8.6 nM (active); in [4] it was 75 nM (active) and 9.8 nM (active) and 8.6 nM (active); in [5] it was 62.5 nM (active) and 38.9 nM (active); in assay [12], 756 nM (active) and 279 nM (active); in [6], 393 nM (active) and 39.1 nM (active) and 30.6 nM (active). Further, the Potency in assay [15] was 188 nM (active) and 24.7 nM (active) and 9.7 nM (active); in assay [7], 841 nM (active) and 8.75 µM (active) and 4.86 µM (active); in [8] it was 237 nM (active) and 34.8 nM (active) and 61.1 nM (active); in [10], 67.4 nM (active) and 44.2 nM (active); in assay [11], 7.8 µM (active) and 38.6 µM (active); in the assay with Aromatase (Homo sapiens), 15 µM (active) and 34.8 µM (active) and 34.4 µM (active).
For the compound `O=C1C=CC(=O)C=C1`, the Potency result in assay [1], in assay [5], in assay [6], in assay [7], in assay [8] and in [9] was “inactive” in each case. Further, the Potency result (in [10]; in [11]; with Aromatase (Homo sapiens)) was “inactive” in each case. The Potency result in assay [2] was “inactive and 9.69 µM (active)”; in assay [3], “inactive and 9.69 µM (active)”; in assay [4] it was “inactive and 10.9 µM (active)”.
As to `CC(C)N(C(=O)SCC(Cl)=C(Cl)Cl)C(C)C`, the Potency entry in [1], in assay [5], in assay [6], in assay [9], in [10] and in assay [11] was “inactive” each time. Moreover, the Potency was 61.1 µM (active) in assay [2]; “inactive and 54.5 µM (active)” in assay [3]; “inactive and 30.6 µM (active)” in assay [4]; 47.9 µM (active) in assay [7]; 53.8 µM (active) and 61.1 µM (active) in assay [8].
On to `CCCCCCOC(=O)c1ccccc1C(=O)OCCCCCC`, for which the Potency result in assay [1], in assay [3], in [4], in assay [5], in assay [6] and in assay [7] was “inactive” each time. The Potency result in assay [8], in [9], in [10], in assay [16], in assay [17] and in assay [18] was “inactive” throughout. Also, the Potency entry (in assay [11]; in the assay with Aromatase (Homo sapiens)) was “inactive” in each case. Also, the Potency entry in [2] is “inactive and 30.6 µM (active)”.
Turning to `OCC(O)CO`, the Potency result in assay [1], in assay [2], in assay [3], in assay [4], in assay [5] and in assay [6] was “inactive” in each case. Besides, the Potency result in assay [7], in assay [8], in assay [9], in assay [10], in [16] and in assay [17] was “inactive” throughout. In addition, the Potency entry (in [18]; in assay [11]; with Aromatase (Homo sapiens)) was “inactive” each time.
In the case of `O=[N+]([O-])c1c(Cl)c(Cl)c(Cl)c(Cl)c1Cl`, the Potency entry in assay [1], in assay [3], in [5], in assay [13], in assay [14] and in assay [6] was “inactive” throughout. The Potency entry in assay [9], in assay [10], in assay [16], in [17], in assay [18] and in assay [11] was “inactive” each time. For the same compound, the Potency in assay [2] was 61.1 µM (active); in assay [4], “inactive and 61.1 µM (active)”; in assay [15], “inactive and 43.3 µM (active)”; in assay [7], 54.5 µM (active); in the assay with Aromatase (Homo sapiens), “inactive and 61.1 µM (active)”.
As to `NCc1cccnc1`, the Potency entry in assay [1], in assay [2], in assay [3], in [4], in [5] and in [6] was “inactive” in each case. For the same compound, the Potency result in assay [7], in assay [8], in assay [9], in assay [10], in [16] and in assay [17] was “inactive” each time. Besides, the Potency entry (in assay [18]; in assay [11]; with Aromatase (Homo sapiens)) was “inactive” each time.
For the compound `CCCCCCCCCCCOC(=O)c1ccccc1C(=O)OCCCCCCCCCCC`, the Potency entry in [1], in [2], in assay [3], in assay [5], in assay [6] and in [7] was “inactive” each time. Moreover, the Potency entry in [8], in assay [9], in [10], in assay [16], in [18] and in assay [11] was “inactive” each time. In addition, the Potency result with Aromatase (Homo sapiens) is “inactive”. Further, in assay [17], the Potency is 26.6 µM (active) and inactive.
On to `CCC(=O)O[C@H]1CC[C@H]2[C@@H]3CCC4=CC(=O)CC[C@]4(C)[C@H]3CC[C@]12C`, for which the Potency result in [1], in [6], in assay [15], in assay [9], in assay [10] and in assay [18] was “inactive” throughout. Besides, the Potency result (in [11]; with Aromatase (Homo sapiens)) was “inactive” throughout. For the same compound, the Potency in assay [2] was 10.1 µM (active) and 19.3 µM (active); in [3], 11.4 µM (active) and 17.2 µM (active); in assay [5], “inactive and 49 µM (active)”; in assay [13] it was 0.0039 µM (active); in assay [14], 1.3 nM (active) and 1.7 nM (active); in assay [7], “inactive and 43.3 µM (active)”. The Potency in assay [16] was 3.23 µM [inconclusive] (active) and 3.47 µM [inconclusive] (active); in assay [17], 22.7 nM (active) and 34.4 nM (active).

The values above are taken from PubChem BioAssay (Tox21).
